The results in this text go back to PubChem BioAssay.

For test [1], the system named is Human papillomavirus type 1a protein E7 (residues 44-93). As to the kind of experiment: HPV1a E7 fragment binders on microarrays, primary screen, biochemical, small-molecule microarray, residues 44-93, 635 nm fluorescence (AID 1108).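 Further: E7 fragment applied at 1 µg/mL in TBST for 1 h at 4 C; score combines spot fluorescence with its signal to noise ratio.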 As to conditions: small-molecule microarray binding, fluorescence 635 nm; higher = more signal.
A short description of test [2]: modulators of HCV replicon luciferase signal, primary screen, HCV replication inhibitor project, Huh7 cells, luciferase reporter (AID 1109).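 Further: huh7 hepatoma cells harbouring a luciferase neomycin HCV replicon reporter; luciferase luminescence as measure of HCV replicon replication; test concentration not given here.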 Conditions: 48 h, higher = more signal. In general terms: In antiviral work, replicon cells carry a viral genome segment that copies itself.
Test [3] deals with Left-right determination factor 2 (Homo sapiens) (UniProt O00292). As to the kind of experiment: LEFTY2 binders on small-molecule microarrays, primary screen, biochemical, small-molecule microarray, 635 nm fluorescence scan (AID 1110). Conditions: LEFTY2 binding, higher = more signal.
Chain of Left-right determination factor 2 (Homo sapiens) (O00292 whole entry, looked up): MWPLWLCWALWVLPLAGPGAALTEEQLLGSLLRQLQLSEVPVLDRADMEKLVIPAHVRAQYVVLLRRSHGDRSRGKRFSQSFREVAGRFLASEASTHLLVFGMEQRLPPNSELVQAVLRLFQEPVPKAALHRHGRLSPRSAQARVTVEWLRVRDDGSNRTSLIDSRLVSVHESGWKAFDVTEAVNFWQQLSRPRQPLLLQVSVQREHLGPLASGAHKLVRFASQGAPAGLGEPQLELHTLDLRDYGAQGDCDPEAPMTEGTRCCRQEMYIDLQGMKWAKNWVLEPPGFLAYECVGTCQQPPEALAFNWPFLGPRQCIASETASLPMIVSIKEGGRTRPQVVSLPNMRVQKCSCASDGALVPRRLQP
For test [4], the target named is Calmodulin-1 (Homo sapiens) (UniProt P0DP23). Put plainly: CALM1 binders on microarrays, EGTA buffer, profiling panel, biochemical, small-molecule microarray, Cy5-labelled CALM1 (AID 1111).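 Further: labelled calmodulin applied in Tris saline Tween buffer holding calcium plus EGTA and DTT.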 Conditions: Cy5-CALM1 binding fluorescence, higher = more signal.
For test [5] the target is unchanged. As to the kind of experiment: calcium-bound CALM1 binders on microarrays, profiling panel, artefact control for SMM control-protein annotation, biochemical, small-molecule microarray, Cy5-labelled CALM1, plus calcium (AID 1112).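 Further: score merges spot fluorescence with signal to noise from triplicate slides.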 As to conditions: Cy5-CALM1 binding fluorescence, higher = more signal.
Test [6] is described as follows: small-molecule microarray binders of probe aWnt5a, primary screen, biochemical, biotinylated probe, 635/667 nm fluorescence (AID 1113).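 Further: score merges 667 nm fluorescence intensity with signal-to-noise per printed feature.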 Conditions: higher = more signal.
Test [7] can be described thus: small-molecule microarray binders of probe aShh, primary screen, biochemical, biotinylated probe, 635/667 nm fluorescence (AID 1114).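 Further: probe is biotin-labelled aShh protein from a stem cell growth factor screen; measures binding of labelled protein to compounds printed on the slide; score merges feature fluorescence at 667 nm with signal-to-noise.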 As to conditions: higher = more signal.
Test [8] is described as follows: small-molecule microarray binders of probe aNog, primary screen, biochemical, biotinylated probe, 635/667 nm fluorescence (AID 1115).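 Further: probe is biotinylated aNog protein used at 0.15 µg/mL for 1 h at 4 C; z-score combines 667 nm fluorescence of each spot with its signal to noise.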 As to conditions: higher = more signal.
The target of test [9] is Torsin-1A-interacting protein 1 (Homo sapiens) (UniProt Q5JTV8). As to the kind of experiment: LAP1 binders from COS7 cell lysate, primary screen, small-molecule microarray, 635/667 nm fluorescence (AID 1116). As to conditions: COS7-hLAP1 lysate binding, 635 nm fluorescence, higher = more signal.
Chain of Torsin-1A-interacting protein 1 (Homo sapiens) (Q5JTV8 whole entry, looked up): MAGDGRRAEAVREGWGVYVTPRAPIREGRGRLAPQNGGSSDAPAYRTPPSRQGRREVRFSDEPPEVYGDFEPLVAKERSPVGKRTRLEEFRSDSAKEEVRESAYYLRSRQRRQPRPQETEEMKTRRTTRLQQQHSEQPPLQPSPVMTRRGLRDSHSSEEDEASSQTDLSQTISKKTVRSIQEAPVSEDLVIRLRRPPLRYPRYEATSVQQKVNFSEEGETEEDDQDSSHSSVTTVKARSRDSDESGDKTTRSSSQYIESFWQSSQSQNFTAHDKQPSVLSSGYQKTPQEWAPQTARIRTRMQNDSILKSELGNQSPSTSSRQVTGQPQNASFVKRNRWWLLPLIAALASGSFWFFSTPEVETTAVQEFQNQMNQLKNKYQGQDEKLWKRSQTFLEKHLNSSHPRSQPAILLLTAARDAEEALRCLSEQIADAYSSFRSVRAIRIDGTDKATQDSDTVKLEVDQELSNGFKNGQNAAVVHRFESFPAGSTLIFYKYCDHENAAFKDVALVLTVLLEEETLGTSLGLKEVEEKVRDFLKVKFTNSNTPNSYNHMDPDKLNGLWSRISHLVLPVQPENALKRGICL
For test [10], the target named is Alpha-bungarotoxin (Bungarus multicinctus) (UniProt P60615). Put plainly: alpha-bungarotoxin binders on microarray, profiling panel, artefact control for SMM control protein annotation, biochemical, small-molecule microarray, Alexa647 label, 635/667 nm fluorescence (AID 1117). Conditions: alpha-BTX-A647 binding fluorescence, higher = more signal.
Chain of Alpha-bungarotoxin (Bungarus multicinctus) (P60615 whole entry, looked up): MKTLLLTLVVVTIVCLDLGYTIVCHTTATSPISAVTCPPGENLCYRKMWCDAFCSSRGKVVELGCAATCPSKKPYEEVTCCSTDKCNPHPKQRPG
For the next test, the target named is Albumin (Bos taurus) (UniProt P02769). Put plainly: bovine serum albumin binders on microarray, profiling panel, artefact control for SMM control protein annotation, biochemical, small-molecule microarray, Alexa647 label, 635/667 nm fluorescence (AID 1118).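 Further: score merges 667 nm emission intensity and signal-to-noise per printed compound spot.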 Conditions: BSA-A647 binding, fluorescence 635 nm, higher = more signal.
Chain of Albumin (Bos taurus) (P02769 whole entry, looked up): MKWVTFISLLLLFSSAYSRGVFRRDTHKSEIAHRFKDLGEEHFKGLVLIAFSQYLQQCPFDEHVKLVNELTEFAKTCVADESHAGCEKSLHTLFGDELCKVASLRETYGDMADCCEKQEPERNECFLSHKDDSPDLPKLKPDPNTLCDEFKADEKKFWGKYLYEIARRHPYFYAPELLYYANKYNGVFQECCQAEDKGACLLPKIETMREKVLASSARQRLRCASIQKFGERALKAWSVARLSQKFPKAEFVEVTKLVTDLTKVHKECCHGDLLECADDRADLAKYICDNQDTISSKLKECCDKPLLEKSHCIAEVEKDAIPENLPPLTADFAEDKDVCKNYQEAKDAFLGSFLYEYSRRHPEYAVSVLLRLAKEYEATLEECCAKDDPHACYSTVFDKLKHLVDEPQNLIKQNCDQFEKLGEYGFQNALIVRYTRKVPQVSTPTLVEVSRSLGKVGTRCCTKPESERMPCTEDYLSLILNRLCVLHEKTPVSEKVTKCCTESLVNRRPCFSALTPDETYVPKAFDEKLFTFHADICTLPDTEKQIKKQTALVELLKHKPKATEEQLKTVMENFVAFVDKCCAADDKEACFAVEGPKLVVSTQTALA
A short description of test [11]: small-molecule microarray binders of probe aXIP, primary screen, biochemical, NeuroSMM set, 635/667 nm fluorescence (AID 1119).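 Further: probe is the protein aXip251-270 applied at 1 µg/mL to compound-printed slides; binding of probe to printed compounds measured as 667 nm fluorescence plus signal to noise.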 As to conditions: higher = more signal, called active from +8 up or from −8 down.
A short description of test [12]: small-molecule binders of probe aNOTCH3, primary screen, biochemical, small-molecule microarray, 635/667 nm fluorescence (AID 1120).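 Further: probe is a biotin-tagged antibody raised against NOTCH3 rather than NOTCH3 protein; score merges spot fluorescence near 667 nm with spot signal to noise.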 As to conditions: higher = more signal.
Test [13] can be described thus: small-molecule binders of probe aNOTCH2, primary screen, biochemical, small-molecule microarray, 635/667 nm fluorescence (AID 1121).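 Further: score merges feature fluorescence read at 667 nm with its signal to noise.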 As to conditions: higher = more signal.
Test [14] deals with Carbonic anhydrase 2 (Homo sapiens) (UniProt P00918). Put plainly: CAII small-molecule binders, profiling panel, biochemical, small-molecule microarray, Alexa647-labelled CAII (AID 1122). Conditions: CAII-A647 binding fluorescence, higher = more signal.
A short description of test [15]: COS7 lysate on small-molecule microarray, probe aHis, 635 nm (AID 1123).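 Further: z-score combines 667nm fluorescence intensity with signal-to-noise per printed compound spot.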 As to conditions: COS7 cell lysate, fluorescence, higher = more signal.
A short description of test [16]: compound binding in COS7 lysate, probe aLAP1, primary screen, cell lysate, small-molecule microarray (AID 1124).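 Further: lysate comes from COS7 cells expressing LAP1 and is applied at 0.3 µg/mL; score merges spot fluorescence near 667 nm with signal-to-noise over triplicate slides.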 Conditions: probe aLAP1, fluorescence, higher = more signal.
For a further test, the system named is Sam68 (KHDRBS1). Put plainly: Sam68 small-molecule binders, primary screen, biochemical, small-molecule microarray, 635 nm fluorescence (AID 1125).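 Further: score merges 667 nm channel intensity with signal to noise over triplicate slides.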 Conditions: small-molecule microarray binding, higher = more signal.
The subject of test [17] is Chordin-like protein 2 (CHRDL2). Put plainly: CHRDL2 small-molecule binders, primary screen, biochemical, small-molecule microarray, 635 nm fluorescence (AID 1126).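 Further: printed compound slides probed with Chrdl2 protein at 4 µg/mL for 1 h at 4 C; score merges 667 nm emission intensity with signal to noise over three replicate slides.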 Conditions: small-molecule microarray binding, fluorescence 635 nm; higher = more signal.
The target in test [18] is Concanavalin-A (Canavalia ensiformis) (UniProt P02866). As to the kind of experiment: ConA small-molecule binders, primary screen, artefact control for SMM control protein annotation, biochemical, small-molecule microarray, Alexa647 label, 635 nm (AID 1127).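 Further: z combines 667 nm emission intensity with signal-to-noise across three replicate slides.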 Conditions: ConA-A647 binding fluorescence, higher = more signal.
Chain of Concanavalin-A (Canavalia ensiformis) (P02866 whole entry, looked up): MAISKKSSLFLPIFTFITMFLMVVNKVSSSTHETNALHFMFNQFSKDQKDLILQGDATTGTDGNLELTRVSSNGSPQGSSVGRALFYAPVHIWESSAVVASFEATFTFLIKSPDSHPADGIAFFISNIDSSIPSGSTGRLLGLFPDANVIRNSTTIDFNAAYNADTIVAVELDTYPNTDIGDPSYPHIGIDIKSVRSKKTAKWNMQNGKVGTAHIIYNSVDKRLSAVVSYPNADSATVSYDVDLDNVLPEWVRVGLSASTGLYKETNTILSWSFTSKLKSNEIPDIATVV

Active and inactive are the calls of the source.

Turning to `CN1C(=O)C2C=CC(C(O)C=Cc3ccc([N+](=O)[O-])cc3)N(N3CCCCC3)C2C1=O` (stereo not given), the composite z-score was found to be 0.974 in test [1]; 0.443 in test [3]; 2.44 in [4]; 0.925 in test [5]; 0.613 in [6]; 0.926 in [7]. The composite z-score in test [8] came to 1.66; in test [9], 0.856; in [10], 2.07; with Albumin (Bos taurus), 0.933; in [12], 1.03; in test [13], 0.713. Besides, the composite z-score in test [14] worked out at 0.766; in test [15], 2.1; in [16], 1.52; with Sam68 (KHDRBS1) it was 1.31; in [17] it was 0.57; in [18] it was 1.2. Moreover, in [2], the z-score was found to be 0.789. Also, in [11], the composite Z-score was 0.693 (inactive).

In the case of `O=C1OCCC=C[C@H]2OC34C=CCN(c5ccc6ccccc6c5)C(=O)[C@H]3N(CCCCCCO)C(=O)[C@@H]4C12` (stereo not given in full), the composite z-score was 0.404 in [1]; -0.431 in test [3]; -0.611 in [4]; -0.321 in test [5]; -0.176 in test [6]; -0.0337 in test [7]. Also, the composite z-score in test [8] is -0.201; in [9] it was 0.164; in test [10], -1.37; in the test with Albumin (Bos taurus) it was -0.768; in [12], -0.161; in test [13] it was -0.14. Further, the composite z-score in test [14] is 0.82; in test [15], 0.386; in test [16], -0.674; with Sam68 (KHDRBS1), 0.264; in [17], -0.853; in test [18] it was -1.01. The same compound displayed a z-score in test [2] of 0.0919. In addition, the composite Z-score in test [11] was 0.938 (inactive).

On to `O=C1C[C@@](C(=O)O)(c2ccc([N+](=O)[O-])cc2)[C@@H](c2ccc(CO)cc2I)N1C1CCCCC1`, for which the composite z-score in test [1] is -0.549; in [3], -0.27; in test [4], 1.6; in [5], 0.734; in [6], 0.0194; in [7] it was -0.299. The composite z-score was -0.103 in [8]; -0.126 in [9]; 1.28 in test [10]; 0.909 with Albumin (Bos taurus); 0.18 in test [12]; -0.0397 in [13]. Also, the composite z-score is 0.673 in test [14]; 1.95 in test [15]; -0.405 in [16]; 0.765 with Sam68 (KHDRBS1); -0.422 in test [17]; 1.15 in test [18]. Besides, in test [2], the z-score is -1.32. Moreover, the composite Z-score in test [11] was 0.477 (inactive).

For `CC(=O)n1cc(C(O)C2C=CC3C(=O)N(c4ccccc4)C(=O)C3N2Nc2ccc(C#N)cc2)c2ccccc21` (stereo not given), the composite z-score in test [1] was 1.48; in test [3] it was -0.125; in test [4], 0.449; in test [5], -0.577; in [6], 0.155; in [7] it was 0.385. Also, the composite z-score in [8] is 1.02; in test [9] it was 0.557; in test [10] it was 0.645; with Albumin (Bos taurus), 0.938; in [12], 0.307; in [13] it was 0.0753. Also, the composite z-score in test [14] is 0.798; in test [15] it was 2.7; in test [16], 0.53; with Sam68 (KHDRBS1), 1.31; in test [17], -0.776; in [18], 0.876. Besides, the z-score in test [2] was -0.41. In [11], the composite Z-score is -0.187 (inactive).

Take `COC(=O)[C@@]1(Cc2ccc(F)cc2)[C@H]2c3cc(C(=O)N(C)C)n(CCCNc4ccc(C(F)(F)F)cc4Cl)c3C[C@H]2CN1C(=O)c1ccccc1`: the composite z-score was 1.4 in test [1]; -0.385 in test [3]; 2.36 in test [4]; 1.31 in test [5]; 0.284 in [6]; 0.391 in [7]. In addition, the composite z-score stood at 1.53 in test [8]; 1.37 in [9]; 1.85 in test [10]; 1.03 with Albumin (Bos taurus); 0.568 in [12]; 0.116 in [13]. In addition, the composite z-score in test [14] is 0.778; in [15], 2.87; in test [16] it was 0.12; in the test on Sam68 (KHDRBS1), 1.3; in test [17], -0.841; in test [18] it was 1.17. The same compound yielded a z-score in test [2] of -2.38. The composite Z-score in test [11] was -0.214 (inactive).

On to `C=C(/C(=C/C[C@@H](OC(C)=O)c1ccc(CO)o1)c1cnc2ccccc2c1)C(C)C`, for which the composite z-score in [1] was 1.09; in test [3], 1.06; in [4], 0.384; in [5] it was -1.12; in test [6], -0.0346; in test [7] it was 0.123. In addition, the composite z-score in test [8] was 0.153; in test [9], 1.24; in test [10] it was 0.818; with Albumin (Bos taurus), -0.243; in test [12], 0.12; in test [13] it was -0.0771. The composite z-score was 0.815 in [14]; 1.5 in [15]; 1.11 in [16]; 1.3 with Sam68 (KHDRBS1); 0.847 in test [17]; 0.971 in test [18]. The compound also came in with a z-score in [2] of -2.37. Also, the composite Z-score in [11] was 1.64 (inactive).

As for `CC(C)[Si]1(C(C)C)O[C@@H](c2ccccc2)c2cc(-c3ccc(-c4ccc(Cl)c(Cl)c4)o3)nc(CCc3ccccc3)c21`, the composite z-score in [1] was 0.0027; in test [3] it was -1.32; in [4] it was -0.411; in test [5], 0.873; in test [6] it was -0.152; in test [7], 0.0141. Further, the composite z-score in test [8] is -0.0118; in [9], -0.193; in [10], -1.17; in the test with Albumin (Bos taurus), -1.24; in test [12] it was -0.226; in [13] it was -0.148. Besides, the composite z-score in [14] is 0.287; in test [15], 0.143; in test [16], 0.312; in the test on Sam68 (KHDRBS1), -0.141; in test [17] it was -1.59; in test [18] it was -1.04. The z-score in test [2] is -2.07. For the same compound, in test [11], the composite Z-score was 0.0953 (inactive).

Turning to `Cc1ccc(S[C@]2(C(=O)NCC(F)(F)F)CC(=O)N(C3Cc4ccccc4C3)[C@@H]2c2ccc(CO)cc2I)cc1`, the composite z-score in [1] is -0.263; in [3], -1.56; in [4], -0.0026; in [5], 0.994; in test [6], -0.184; in test [7], -0.197. Besides, the composite z-score is 2.14 in test [8]; 0.265 in test [9]; 0.918 in [10]; 0.0944 with Albumin (Bos taurus); -0.207 in test [12]; -0.156 in test [13]. In addition, the composite z-score is 0.629 in [14]; 0.403 in test [15]; -0.245 in [16]; -0.292 with Sam68 (KHDRBS1); -1.18 in [17]; -1.71 in [18]. In test [2], the z-score is -1.55. The composite Z-score in test [11] was 0.325 (inactive).
